Assay results published in PubChem BioAssay (Tox21).
Inconclusive results are not listed. Entries that show only a call come without a potency. Values without a mark were called inactive. Calls of active or inactive are those of the source. The call rests on the fitted dose curve; in most records, active means well fitted cell-killing curve with a large enough effect in the repeat runs; inconclusive means weak or mixed curves, or effect the other way; inactive means flat fitted curve, though single readings scatter.

Legend:
[1] = cAMP Responsive Elements (CRE) small molecule antagonists, cell-based qHTS assay: qHTS cell viability counter screen (AID 2060913); conditions: CRE-bla HEK293T viability, CellTiter-Glo luminescence, 5 h; series mostly up to 92.4 µM; further: nearly all actives have a fitted effect of over 40% in size
Procedure, shortened: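 CRE-bla HEK293T cells (2,000/well, 18 h) given compound plus NKH477 0.25 uM final for 3 h at 37C; viability counter-screen by CellTiter-Glo luminescence in same wells after 30 min.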

[2] = cAMP Responsive Elements (CRE) small molecule agonists, cell-based qHTS assay: qHTS cell viability counter screen (AID 2060914); conditions: CRE-bla HEK293T viability, CellTiter-Glo luminescence, 5 h; series mostly up to 92.4 µM; further: nearly all actives have a fitted effect of over 50% in size
Procedure, shortened: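 In the same wells as the reporter read, viability of CRE-bla HEK 293T cells was quantified by CellTiter-Glo luminescence after a 3 h compound exposure.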
Potency means the concentration at half of the fitted maximal effect.

Compound | Potency [1] | Potency [2] | viability change, negative = cytotoxic [1] | activity change, negative = cytotoxicity [2]
COC(=O)c1ccccc1C(=O)c1ccc(OCCN2CCCCC2)cc1 | inactive | inactive |  | 
C[Si]1(C)O[Si](C)(C)O[Si](C)(C)O1 | inactive | inactive |  | 
CC/C=C/CCCCCCCCCCOC(C)=O | inactive | inactive |  | 
NCCc1ccc(O)c(O)c1 | inactive | inactive |  | 
C=CC(=O)O | inactive | inactive |  | 
CCCCCCCCCCCCCCN(CCO)CCO | inactive | inactive |  | 
COCCOCCOCCOCCOCCO | inactive | inactive |  | 
SCCCCCCCCS | inactive | inactive |  | 
O=C(O)CCCCCCCCCC(=O)O | inactive | inactive |  | 
C[C@]12CC[C@H]3[C@@H](CCC4=CC(=O)CC[C@@]43C)[C@@H]1CC[C@@H]2C(=O)CO | inactive | inactive |  | 
Cc1cccc(C)c1NC(=O)CN(CC(=O)O)CC(=O)O | inactive | inactive |  | 
CCC(C)OC(=O)c1ccc(O)cc1 (centres undefined) | inactive | inactive |  | 
OCC(CO)N[C@H]1C[C@](O)(CO)[C@@H](O)[C@H](O)[C@H]1O | inactive | inactive |  | 
CCCOC(=O)NCCCN(C)C | inactive | inactive |  | 
Nc1nnc(-c2cccc(Cl)c2Cl)c(N)n1 | inactive | inactive |  | 
O=C(O)/C=C/c1ccc(Cn2ccnc2)cc1 | inactive | inactive |  | 
C=C(C)C(=O)NCCC[N+](C)(C)C | inactive | inactive |  | 
CN1CCN(C(c2ccccc2)c2ccccc2)CC1 | inactive | inactive |  | 
CC1(C)C(=O)N(Br)C(=O)N1Cl | inactive | inactive |  | 
Cn1c(=O)c2[nH]c(Br)nc2n(C)c1=O | inactive | inactive |  | 
COc1cc(-c2nc(NC(=O)c3cc4cc(C)cc(C)c4n3CC(=O)O)sc2CCC2CCCCC2)c(OC)cc1Cl | 25 µM (active) | 25 µM (active) |  | 
CN(C)C(=O)Nc1ccc(Oc2ccc(Cl)cc2)cc1 | inactive | inactive |  | 
CCC1CCCCC1 | inactive | inactive |  | 
BrC/C=C/CBr |  |  | 15.6% [at 18.9 µM] | 3.61% [at 18.9 µM]

Compound | Potency [1] | Potency [2] | viability change, negative = cytotoxic [1] | activity change, negative = cytotoxicity [2]
COC(=O)c1cc(Cl)ccc1[N+](=O)[O-] | inactive | inactive |  | 
CC(C)(C)CCCCCCOC(=O)c1ccccc1C(=O)OCCCCCCC(C)(C)C | inactive | inactive |  | 
O=C1CC2(CCCC2)CC(=O)N1 | inactive | inactive |  | 
O=C(OCc1ccccc1)c1ccc(O)cc1 | inactive | inactive |  | 
CCOC(=O)[C@@H](C)Oc1ccc(Oc2nc3ccc(Cl)cc3o2)cc1 | inactive | inactive |  | 
CCC(C(=O)O)c1ccc(N2Cc3ccccc3C2=O)cc1 (centres undefined) | inactive | inactive |  | 
CC(C)(C)NCC(O)COc1ccccc1OCC1CCCO1 (centres undefined) | inactive | inactive |  | 
Cc1ccc(O)c([C@H](CCN(C(C)C)C(C)C)c2ccccc2)c1 | inactive | inactive |  | 
CC/C=C\C/C=C\C/C=C\CCCCCCCC(=O)OC | inactive | inactive |  | 
Cc1nc2ccccc2s1 | inactive | inactive |  | 
CC/C=C\CCOC(=O)c1ccccc1O | inactive | inactive |  | 
Cc1ccsc1/C=C/C1=NCCCN1C | inactive | inactive |  | 
C=C(C)C(=O)OC(C)C | inactive | inactive |  | 
CC(=O)Nc1ccc(C)cc1C | inactive | inactive |  | 
[Ca+2] | inactive | inactive |  | 
CCCCN1CCCC[C@H]1C(=O)Nc1c(C)cccc1C | inactive | inactive |  | 
CCn1c2ccccc2c2cc([N+](=O)[O-])ccc21 | inactive | inactive |  | 
COc1cc(N)ccc1C | inactive | inactive |  | 
Nc1[nH]c(=O)ncc1F | inactive | inactive |  | 
COC(=O)c1cccc(Cl)c1 | inactive | inactive |  | 
CC1(C)C(=O)N(Br)C(=O)N1Br | inactive | inactive |  | 
CC1CCCNC1 (centres undefined) | inactive | inactive |  | 
O=Nc1ccc(Nc2ccccc2)cc1 | inactive | inactive |  | 
